Laboratory results taken from PubChem BioAssay (NCATS).
Records with an inconclusive call do not appear. The source made the active and inactive calls. Calls follow the shape of the dose curve; as a rule, active = well fitted cell-killing curve with a large enough effect; inconclusive = small, poorly fitted or top-dose-only effect, or effect the other way; inactive = no such curve, though single readings can be large or run the other way.

Experiment: Quantitative High-Throughput drug screen in 47 multiple myeloma cell lines against the NCATS MIPE library collection: RPMI8226_ATCC cell viability assay (AID 1919871); also: nearly all actives have a fitted effect of over 30% in size
Conditions: RPMI8226 myeloma viability, CellTiter-Glo ATP luminescence, 48 h; series mostly up to 45.8 µM; viability (% of control): at the top concentration
Excerpt: PI: Beverly A. Mock Ph.D.
Laboratory of Cancer Biology and Genetics,
Center for Cancer Research, National Cancer Institute,
National Institute of Health, Bethesda, Maryland
Drug resistance and disease progression are common in multiple myeloma (MM) patients, underscoring the need for new therapeutic combinations. […] We hypothesized that effective combinations would reduce MYC expression and enhance p16 activity. […] These preclinical data identify potentially useful drug combinations for evaluation in drug-resistant MM and reveal potential mechanisms of combined drug sensitivity.
Described herein is the primary MIPE qHTS used to cherrypick compounds. Validated compounds were then further tested for potential synergistic activiy.
[1] Peat TJ, Gaikwad SM, Dubois W, Gyabaah-Kessie N, Zhang S, Gorjifard S, Phyo Z, Andres M, Hughitt VK, Simpson RM, Miller MA, Girvin AT, Taylor A, Williams D, D'Antonio N, Zhang Y, Rajagopalan A, Flietner E, Wilson K, Zhang X, Shinn P, Klumpp-Thomas C, McKnight C, Itkin Z, Chen L, Kazandijian D, Zhang J, Michalowski AM, Simmons JK, Keats J, Thomas CJ, Mock BA. Drug combinations identified by high-throughput screening promote cell cycle transition and upregulate Smad pathways in myeloma. Cancer Lett. 2023 Aug 1;568:216284. doi: 10.1016/j.canlet.2023.216284. Epub 2023 Jun 24. PMID: 37356470; PMCID: PMC10408729.
SEQUENCE No. (e.g., 1, 2, 3, etc.); […] (e.g., Cells, Incubation, Reagent, etc.); VALUE and DESCRIPTION.
1; Cells; 5 uL; white, solid bottom 1536-well Greiner assay plate.
2; Compounds; 23 nL; Kalypsis pin tool (Wako USA) equipped with a 1536-well pin head to transfer to the assay plates.
3; Incubation; 48 hours; 37C incubation.
4; Reagent;5uL; CellTiter Glo (Promega).
5; Detector; 425V; Luminescence; Viewlux PerkinElmer.
NOTES (numbers refer to Sequence numbers above)
1. The cell-based screening methods employed in this study were like those previously published. Briefly, the corresponding myeloma cell lines were screened in 1,536-well plates with 500 cells, 5-uL per well for inhibition of cell viability (assessed by measuring ATP levels with CellTiterGlo).
2. NCATS MIPE 4.0 library of approved and investigational drugs were added using the Kalypsis pin tool. Wells treated with DMSO only for 100% viability and media only for 0% viability were used as controls.
3. The assay plates were covered and incubated for 48 hours in a 37C, 5% CO2 incubator with controlled humidity.
4. After 48 hours, CellTilter-GloTM luminescent substrate mix (Promega) reagent was added to the assay plate and plates we incubated for 5 min at room temperature.
5. Signal was measured as median relative luminescence units on a ViewLux (PerkinElmer) multiplate reader.
[1] Heske CM, Davis MI, Baumgart JT, Wilson K, Gormally MV, Chen L, Zhang X, Ceribelli M, Duveau DY, Guha R, Ferrer M, Arnaldez FI, Ji J, Tran HL, Zhang Y, Mendoza A, Helman LJ, Thomas CJ. Matrix Screen Identifies Synergistic Combination of PARP Inhibitors and Nicotinamide Phosphoribosyltransferase (NAMPT) Inhibitors in Ewing Sarcoma. Clin Cancer Res. 2017 Dec 1;23(23):7301-7311. doi: 10.1158/1078-0432.CCR-17-1121. Epub 2017 Sep 12. PMID: 28899971; PMCID: PMC6636827.
Potency is read from the fitted curve at half-maximal effect.

SMILES | viability (% of control) | Potency
NC(=O)c1ncn([C@@H]2O[C@H](CO)[C@@H](O)[C@@H]2O)c1N | 125% (inactive) | 
C=CCNc1c(O)cc2c(O)c1C[C@@H](C)C[C@H](OC)[C@@H](O)[C@@H](C)C=C(C)[C@H](OC(N)=O)[C@@H](OC)C=CC=C(C)C(=O)N2 |  | 0.418 µM (active)
CNC(=O)c1ccc(Nc2cc(Nc3ccccc3S(=O)(=O)C(C)C)c3cc[nH]c3n2)nc1 |  | 18.7 µM (active)
CCNC(=O)Nc1ccc(-c2nc3c(c(N4CCOC[C@H]4C)n2)CCN(C2COC2)C3)cc1 |  | 0.743 µM (active)
CC(=O)N[C@H]1[C@@H]([C@H](O)[C@H](O)CO)OC(C(=O)O)=C[C@@H]1N=C(N)N | 108% (inactive) | 
COC1=C2C[C@@H](C)C[C@H](OC)[C@@H](O)[C@@H](C)C=C(C)[C@H](OC(N)=O)[C@@H](OC)C=CC=C(C)C(=O)NC(=CC1=O)C2=O |  | 0.105 µM (active)
O=C(CN1C(=O)C2(CCCC2)NC[C@H]1c1cc(F)cc(F)c1)Nc1ccc2c(c1)C[C@@]1(C2)C(=O)Nc2ncccc21 | 114% (inactive) | 
C=CC(=O)Nc1cc(NC(=O)c2ccc(C)c(NC(=O)c3ccno3)c2)cc(C(F)(F)F)c1 |  | 23.5 µM (active)
Cc1ccc([N+](=O)[O-])cc1S(=O)(=O)N(C)N=Cc1cnc2ccc(Br)cn12 |  | 0.0469 µM (active)
CC(=O)OCC(=O)[C@@]12N=C(C)O[C@H]1C[C@H]1[C@@H]3CCC4=CC(=O)C=C[C@]4(C)[C@@H]3[C@@H](O)C[C@@]12C |  | 0.469 µM (active)
CN[C@H]1[C@@H](O)[C@@H]2O[C@@H]3O[C@H](C)CC(=O)[C@]3(O)O[C@@H]2[C@@H](NC)[C@H]1O |  | 9.35 µM (active)
N#Cc1c(C2CCNCC2)cc(-c2c(O)cccc2OCC2CC2)nc1N |  | 20.9 µM (active)
COc1cc(C)c(Sc2cnc(NC(=O)c3ccc(CNC(C)C(C)(C)C)cc3)s2)cc1C(=O)N1CCN(C(C)=O)CC1 (stereo not given) |  | 16.6 µM (active)
COc1cc2c(Nc3ccc(Cl)c(Cl)c3F)ncnc2cc1OCC1C[C@@H]2CN(C)C[C@H]2C1 |  | 8.33 µM (active)
C=C1C(=O)O[C@H]2[C@@H]1CCC(C)=CCC[C@@]1(C)O[C@@H]21 |  | 5.26 µM (active)
CCCCCCCCCCCC(CC1OC(=O)C1CCCCCC)OC(=O)C(CC(C)C)NC=O (stereo not given) |  | 18.7 µM (active)
C[C@@H](Cc1cc2c(c(C(N)=O)c1)N(CCCO)CC2)NCCOc1ccccc1OCC(F)(F)F | 97% (inactive) | 
O=C(O)C(=O)Nc1cccc(C2=NN=N[N]2)c1 | 101% (inactive) | 
CCCc1nc(C(C)(C)O)c(C(=O)O)n1Cc1ccc(-c2ccccc2-c2nn[nH]n2)cc1 | 117% (inactive) | 
CCC(C=C[C@@H]1OC(=O)C=C[C@H]1C)=C[C@H](C)CC=CC(C)=C[C@@H](C)C(=O)[C@@H](C)[C@H](O)[C@@H](C)CC(C)=CC(=O)O |  | 0.0311 µM (active)

SMILES | viability (% of control) | Potency
CC(C)N1[N]C(=C2C=c3cc(O)ccc3=N2)c2c(N)ncnc21 |  | 0.0418 µM (active)
Nc1ccn(C[C@@H](CO)OCP(=O)(O)O)c(=O)n1 | 103% [at 23.2 µM] (inactive) | 
CNC(=O)c1cccc(-c2ccc3c(N4CCOC[C@H]4C)nc(N4CCOC[C@H]4C)nc3n2)c1 |  | 0.0209 µM (active)
COC(=O)[C@@H]1[C@H]2C[C@@H]3c4[nH]c5ccccc5c4CCN3C[C@@H]2CC[C@@H]1O | 126% (inactive) | 
Cc1nc(NC(=O)N2CCC[C@@H]2C(N)=O)sc1-c1ccnc(C(C)(C)C(F)(F)F)c1 |  | 3.32 µM (active)
COC(=O)C=CC(=O)OC | 137% (inactive) | 
CCC(C(=O)O)C1CCC(C)C(C(C)C(O)C(C)C(=O)C(CC)C2OC3(C=CC(O)[C@@]4(CC[C@](C)(C5CC[C@@](O)(CC)C(C)O5)O4)O3)C(C)CC2C)O1 (stereo not given in full) |  | 2.35 µM (active)
OC[C@H]1OC(O)C[C@@H](O)[C@H]1O (stereo not given in full) | 108% (inactive) | 
CCN(C(=O)c1c(O)c2c(Cl)cccc2n(C)c1=O)c1ccccc1 | 106% (inactive) | 
O=C(O)C=Cc1ccc(Cn2ccnc2)cc1 | 108% (inactive) | 
N=c1ccn2c(n1)O[C@H]1[C@@H](O)[C@@H](CO)O[C@H]12 | 116% (inactive) | 
C=Cc1c(C)c2cc3nc(cc4[nH]c(cc5nc(cc1[nH]2)C(C)=C5CCC(=O)O)c(CCC(=O)OC)c4C)[C@@]1(C)C3=CC=C(C(=O)OC)[C@H]1C(=O)OC |  | 0.935 µM (active)
CN(C)c1ccc(C(=O)NCCCCCCC(=O)NO)cc1 |  | 1.87 µM (active)
C#CCC(Cc1cnc2nc(N)nc(N)c2n1)c1ccc(C(=O)N[C@@H](CCC(=O)O)C(=O)O)cc1 (stereo not given in full) | 102% (inactive) | 
Cc1cc(O)c2c(c1)C(=O)c1cccc(O)c1C2=O | 131% (inactive) | 
Cc1ccc(O)c(C(CCN(C(C)C)C(C)C)c2ccccc2)c1 (stereo not given) | 116% (inactive) | 
C[C@H](CCC(=O)O)[C@H]1CCC2C3C[C@H](O)[C@@H]4C[C@H](O)CC[C@]4(C)C3CC[C@@]21C (stereo not given in full) | 80.5% (inactive) | 
O=C(Nc1nnc(-c2ccco2)o1)c1cc(-c2ccccc2)nc2ccccc12 |  | 13.2 µM (active)
Oc1cc(-c2nc(-c3ccccc3)[nH]c2-c2ccncc2)ccc1Cl |  | 16.6 µM (active)
Cn1cc(C=CC(=O)c2cccc(F)c2)cc1C=CC(=O)NO | 104% (inactive) | 
